Screens deposited in PubChem BioAssay by National Center for Advancing Translational Sciences (NCATS).
Sfp PPTase inh: inhibitors of Bacillus subtilis Sfp phosphopantetheinyl transferase; Q9F4F7; Biochemical Sfp PPTase activity, qHTS; Potency, µM, for inactives: largest response in the series, negative = inhibition, actives largely listed as inhibitors; 310,000 tested, 3.5% active; AID 1490;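 further: the enzyme is Sfp with the accession as filed and its product quenches rhodamine fluorescence; 0% = enzyme reaction without inhibitor and -100% = no enzyme wells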
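Buffer: 50 mM Hepes-Na pH 7.6, 10 mM MgCl2, 0.01% Nonidet P-40, 0.01% BSA. Enzyme 15 nM, pre-exposed to compound 15 min; substrates then added and fluorescence change tracked over 30 min.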
GCN5L2 inh: inhibitors of human GCN5L2 histone acetyltransferase; Q92830; GCN5L2 HAT assay, ThioGlo1 CoA-SH fluorescence; Potency, µM (titrated, usually from 58.9 µM), without a hit: at the highest dose activity change, negative = inhibition, actives largely listed as inhibitors; 390,000 tested, 0.21% active; further: on the % scale 0 is the no-effect control and ±100 the full control effect
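GCN5L2 (20nM final) in 50mM HEPES, 0.1mM EDTA pH 7.5, 0.01% Tween-20 was preincubated 15 min at room temperature with compound, then given ThioGlo1 (50uM), H3(1-25) peptide (75uM) and acetyl-CoA (70uM); CoA-thiol fluorescence (Ex340/Em540) was read at 0 and 20 min.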
NPSR antag: blocks cAMP signaling of the human neuropeptide S receptor; Potency, µM (highest dose often 38.3 µM), for the others: at the highest dose activity change, negative = inhibition, hits mostly inhibitors; Q6W5P4; AID 1461; CHO-NPSR cells, cAMP TR-FRET, antagonist mode; 220,000 tested, 1% active; further: on the % scale 0 is the no-effect control and ±100 the full control effect; nearly all actives have a fitted effect of over 50% in size
Target sequence (Q6W5P4 whole entry, looked up): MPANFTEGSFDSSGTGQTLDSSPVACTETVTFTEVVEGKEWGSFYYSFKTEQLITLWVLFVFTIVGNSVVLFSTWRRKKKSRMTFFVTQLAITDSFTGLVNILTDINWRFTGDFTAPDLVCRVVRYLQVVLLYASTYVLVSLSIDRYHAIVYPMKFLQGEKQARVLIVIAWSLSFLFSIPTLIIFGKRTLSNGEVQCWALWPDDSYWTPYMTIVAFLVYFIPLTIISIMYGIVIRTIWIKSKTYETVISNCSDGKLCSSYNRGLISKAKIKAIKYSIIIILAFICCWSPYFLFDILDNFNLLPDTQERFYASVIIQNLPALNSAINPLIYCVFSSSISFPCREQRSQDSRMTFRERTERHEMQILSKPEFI
KDM4E inh: JMJD2E (human) inhibition; JMJD2E catalytic domain, FDH-coupled NADH fluorescence (FDH is formaldehyde dehydrogenase); Potency, µM (series often up to 57.1 µM), inactives show top-dose activity change, negative = inhibition, most hits filed as inhibitors; 230,000 tested, 1.6% active; active means well fitted inhibition curve with a large enough effect, not every such curve was filed as active; inconclusive means small, poorly fitted or top-dose-only effect, or another doubt; inactive means no such curve, though single readings can be large or run the other way;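 further: 0% = wells with enzyme and -100% = buffer wells without enzyme; nearly all actives have a fitted effect of over 50% in size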
Target sequence (B2RXH2 1-337 limits assumed): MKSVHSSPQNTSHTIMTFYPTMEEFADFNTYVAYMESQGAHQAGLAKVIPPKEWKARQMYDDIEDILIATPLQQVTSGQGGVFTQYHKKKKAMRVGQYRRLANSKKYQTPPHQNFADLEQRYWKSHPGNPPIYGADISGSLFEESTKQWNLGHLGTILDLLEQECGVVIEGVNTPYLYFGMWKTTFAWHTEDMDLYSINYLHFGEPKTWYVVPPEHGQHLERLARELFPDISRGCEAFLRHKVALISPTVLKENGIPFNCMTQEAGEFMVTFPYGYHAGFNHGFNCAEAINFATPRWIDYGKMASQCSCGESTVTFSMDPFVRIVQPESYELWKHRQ
IMPase Li inh: IMPase inhibition in cells with lithium potentiation. CHO-M1 cells, IP1 TR-FRET (IP-One), carbachol + lithium. Potency, µM (doses to about 59.4 µM), without a hit: at the top dose activity, negative = IMPase inhibition, usual class: inhibitors. 210,000 tested, 0.35% active;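 further: IP1 builds up when IMPase is blocked and the TR-FRET signal falls; plate controls were basal vehicle for no effect and high inhibitor control for full effect; nearly all actives have a fitted effect of over 50% in size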
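IP1 accumulation measured by competitive TR-FRET in lysed CHO-M1 cells after 30 min compound exposure at 37C, with a small lithium addition to potentiate weak responses. Hill-equation AC50 from ratio and donor-channel data.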
Epigenetic reg: derepresses silenced GFP reporter in murine cells | 280,000 tested, 0.2% active | AID 1865 | murine LDR cells, GFP reporter derepression, 30 h | Potency, µM (titrated, usually from 53.9 µM), without a hit: top-dose GFP activation, hits mostly activators; further: % of control where 0% means no effect; nearly all actives have a fitted effect of over 60% in size
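Murine LDR cells carrying a silenced, genomically integrated CMV-driven GFP reporter were exposed to compound for 30 hours at 37 C. After PBS washes, GFP-positive cells (20–120 um objects) were counted by laser-scanning microplate cytometry.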
* marks the source's active call; other numbers are inactive results; u = inconclusive; x = not tested or not shown; ! = repeats disagree; [ ] = another dose, or the depositor's remark. Shown are actives, neighbours in structure and some others; about 3.6% of the full set was active somewhere. Unless noted, the call rests on the fitted dose curve; in most records, active means well fitted curve in the direction sought with a large enough effect; inconclusive means small, poorly fitted or top-dose-only effect, or another doubt; inactive means no such curve, though single readings can be large; an effect the other way counts as inactive or inconclusive. Potency means the concentration at half of the fitted maximal effect.

SMILES	Sfp PPTase inh	GCN5L2 inh	NPSR antag	KDM4E inh	IMPase Li inh	Epigenetic reg
CCCN1CCc2cccc3c2C1Cc1ccc(O)c(O)c1-3 (stereo unspecified)	56µM*	-5%	0%[46.1 µM]	u	14%	u
[N-]=[N+]=NCC(=O)c1c[nH]c(=O)[nH]c1=O	x	x	x	x	-6%	x
S=c1[nH]nc(Cn2c(-c3ccccn3)nc3ccccc32)n1-c1ccc2c(c1)OCCO2	79µM*	-4%	-21%	u	x	5%
O=C(COc1ccccc1)N1CCN(C2CCCC2)CC1	-4%	4%	2%[46.1 µM]	u	1%[38.3 µM]	-4%
C[C@]12CC[C@H]3[C@@H](CCC4=CC(=O)CC[C@@]43C)[C@@H]1CC[C@@H]2C(=O)CO	79µM*	-1%	-29%	5%	9%	1%
CCCC(=O)Cl	x	x	x	x	18%	x
O=C1C(I)=CC(=C(c2cc(I)c(O)c(I)c2)c2ccccc2C(=O)O)C=C1I	32µM*	3.5µM*	x	x	x	x
CSSC	x	x	x	x	15%	x
[N-]=[N+]=[N-]	x	x	x	x	21%	x
O=C(O)Cc1ccc([N+](=O)[O-])cc1[N+](=O)[O-]	x	x	x	x	-5%	x
O=c1cc(C(F)(F)F)c2cc3c4c(c2o1)CCCN4CCC3	-7%	-1%[0.501 µM]	-11%[46.1 µM]	-10%	-3%[38.3 µM]	7.1µM*
CCOP(=S)(OCC)Oc1nc(Cl)c(Cl)cc1Cl	35µM*	u	x	-6%	9%	-2%
O=C(O)/C=C\c1ccc[c]([Sb])c1	x	x	x	x	-7%	x
C[C@@H]1CC[C@@]2(OC1)O[C@H]1[C@@H](O)[C@H]3[C@@H]4CC[C@H]5C[C@@H](O[C@@H]6O[C@H](CO)[C@H](O[C@@H]7O[C@H](CO)[C@@H](O)[C@H](O[C@@H]8OC[C@@H](O)[C@H](O)[C@H]8O)[C@H]7O[C@@H]7O[C@H](CO)[C@@H](O)[C@H](O[C@@H]8O[C@H](CO)[C@@H](O)[C@H](O)[C@H]8O)[C@H]7O)[C@H](O)[C@H]6O)[C@H](O)C[C@]5(C)[C@H]4CC[C@]3(C)[C@H]1[C@@H]2C	x	x	x	x	25%	x
CNCC(N)C(=O)O (stereo unspecified)	u	0%	x	x	x	x
CC(n1cc(C[C@H](N)C(=O)O)c2ccccc21)n1cc(C[C@H](N)C(=O)O)c2ccccc21	28µM*	-30%	x	x	-5%	1%
O=c1c(C=NCc2cccs2)c(O)n(C2CCCCC2)c(=O)n1C1CCCCC1	13%	0%	u	0%	0%[38.3 µM]	-2%
COc1cc2c(cc1OC)[C@@H]1C(=O)c3ccc(OC)c(CC=C(C)C)c3OC1CO2 (stereo partly specified)	u	u	x	18µM*	18%	-2%
COc1cc2ccccc2c2cc([N+](=O)[O-])oc12	x	x	x	x	4%	x
NCC[C@H](NC(=O)[C@@H](N)CCCN=C(N)N[N+](=O)[O-])C(N)=O	u	-17%	x	x	x	x
N#CCc1ccccc1	x	x	x	x	-5%	x
c1ccoc1	x	x	x	x	11%	x
CCCCOC(C)=O	x	x	x	x	-17%	x
Fc1ccc(CN2CCN(c3ccc(Cl)cc3)CC2)cc1	4%	-7%	-8%	-5%	-3%	3%
O=C1NC(=O)N(CC2CCCO2)C(=O)/C1=C/c1cccs1 (stereo unspecified)	79µM*	-13%	-41%	-26%	x	-4%
SMILES	Sfp PPTase inh	GCN5L2 inh	NPSR antag	KDM4E inh	IMPase Li inh	Epigenetic reg
COc1ccc2[nH]c(C)c(CCNCc3cc(OC)c(OC)c(OC)c3)c2c1	45µM*	-10%	4%	u	13%	-3%
CC[N+](C)(CC)CCCCOc1ccc2c(c1)C(=O)c1cc(OCCCC[N+](C)(CC)CC)ccc1-2	14µM*	u	-39%	-18%	x	0%
CN1CCN(Cc2nc3ccccc3n2C)CC1	8%	-5%	12%[46.1 µM]	-7%	0%[38.3 µM]	0%
Cc1c(N=Nc2c(O)n(Cc3ccccc3)c(=O)[nH]c2=O)c(=O)n(-c2ccccc2)n1C	7%	-5%	-12%	7.1µM*	6%	-1%
C[C@@H](O)CN(CCN(C[C@@H](C)O)C[C@@H](C)O)C[C@@H](C)O.O=[N+]([O-])O.[Cu]	x	x	x	x	-16%	x
CCOP(=S)(OCC)SCn1c(=O)oc2cc(Cl)ccc21	56µM*	u	x	-12%	28%	-1%
CN(C)C(=O)Nc1cccc(C(F)(F)F)c1	x	x	x	x	1%	x
CON(C)C(=O)Nc1ccc(Br)cc1	8%	1%	x	x	x	x
Cc1ccccc1N1C(=O)CC(=O)NC1=O	56µM*	-2%	0%[46.1 µM]	-2%	3%[38.3 µM]	1%
C[N+](=O)[O-]	x	x	x	x	3%	x
Cn1cnc([N+](=O)[O-])c1Sc1ccc([N+](=O)[O-])cc1	56µM*	-7%	-30%	0%	2%	-1%
O=C1NC(=O)C(=Cc2coc3ccccc3c2=O)C(=O)N1	40µM*	-2%	1%	20µM*	-6%	-3%
CC[N+](CC)(CC)CCOc1cccc(OCC[N+](CC)(CC)CC)c1OCC[N+](CC)(CC)CC	u	13µM*	3%[46.1 µM]	-23%	20%	-1%
CCN(CC)c1ccc(/C=C2\C(=O)NC(=O)N(Cc3ccco3)C2=O)cc1	u	0%	12%	-10%	2%	-1%
CC1=CC(=O)c2c(O)cccc2C1=O	35µM*!	u	x	8.9µM*	33%	2%
C=CCn1c(O)c(/C(C)=N/NC(=S)Nc2ccccc2)c(=O)[nH]c1=O	35µM*	-18%	20%	u	x	1%
CN(CCC(=O)O)C1=Nc2ccc(Cl)cc2C(c2ccccc2)=[N+]([O-])C1	x	x	x	x	-3%	x
CCCCC/C=C\C/C=C\C/C=C\CCCCC(=O)NCCc1ccc(O)c(O)c1	11%	x	x	3%	13%	u
Cc1cc(C)cc(OP(=O)(Oc2cc(C)cc(C)c2)Oc2cc(C)cc(C)c2)c1	x	x	x	x	11%	x
N[C@H](Cc1ccccc1)c1nn[nH]n1	x	x	x	x	3%	x
Cc1ccc(S(=O)ON2CCC(C(=O)O)(c3ccccc3)CC2)cc1 (stereo unspecified)	x	x	x	x	-6%	x
NS(=O)(=O)c1ccc(-c2ccc(C=C3C(=O)NC(=S)NC3=O)o2)cc1	13µM*	-9%	x	x	x	x
O=C1NC(=S)NC(=O)C12C(c1ccc(F)cc1)NC(=S)NC2c1ccc(F)cc1 (stereo unspecified)	40µM*	-4%	-8%[46.1 µM]	3%	16%[38.3 µM]	11%
COP(=S)(OC)SCN1C(=O)c2ccccc2C1=O	35µM*	u	10%[46.1 µM]	-9%	0%[38.3 µM]	-2%
O=C1NC(=O)N(Cc2ccccc2)C(=O)/C1=C\N1CCCc2ccccc21	u	u	23%	1%	-8%	0%
Cc1ccc(N2C(=O)NC(=O)/C(=C/C=C/c3ccco3)C2=O)cc1	50µM*	22%	-53%	-22%	15%	1%
O=C(CCl)c1ccc(Oc2ccc(C(=O)CCl)cc2)cc1	50µM*	u	x	x	x	x
CCN=C=NCCCN(C)C	x	x	x	x	-1%	x
